Experimental data reported in PMC13494018.
Values without a mark were called inactive. The rule behind the calls is not given here.

B1: design_596_3e5f537c-0703-45f0-993f-ff416531349a_2079_dldesign_0_cycle1_af2pred (protein)
chain: MEKEELQRRLKETAEKLAEKHPEAAPAARLVIRVGEKANAEEVRKLLELTEKALGENWKEYAAEATEYAVEIEADILVKELK
B2: design_597_f3dcd2b3-c7aa-4b15-88bc-bbb8d01a18cd_570_dldesign_0_cycle1_af2pred (protein)
chain: NAIKKEVEEHLAKAEEYTAKAIETASDPEKFKEYFEKMREEFGKALKAAKADPELKKLAEDKLMEAQMKVTEAKGEAARKKNN
B3: design_597_f3dcd2b3-c7aa-4b15-88bc-bbb8d01a18cd_98_dldesign_0_cycle1_af2pred (protein)
chain: AERVEAAGKIALARIDKAGKGTKEELAVASAQAMALVGVTAGASDEEIDAMVDKVEAAAKGANPVADAKKVLTAAIKELAAK
B4: design_596_3e5f537c-0703-45f0-993f-ff416531349a_1289_dldesign_0_cycle1_af2pred (protein)
chain: MNDALAAESYGEGLVEDAEKEAKEAIEKGASPEELKKVAKKARERAERVRRYAERRAKEAENSEEVLAAGEKAVKKLEEIAKELEKAA
B5: design_596_3e5f537c-0703-45f0-993f-ff416531349a_2108_dldesign_0_cycle1_af2pred (protein)
chain: DAVKKAAEEGKERVRRRAEREKKRVTPEARPEIEKAEEKGVKKVEEAAKGTVKEVANAAQEGITEVIEVGAENKIKA
B6: design_596_3e5f537c-0703-45f0-993f-ff416531349a_2018_dldesign_0_cycle1_af2pred (protein)
chain: AAEKKAKAEAKKIVEEAAKIAKEKGYDEGMKYAYKASKELAEKYGKEYGAKAFEEAVDAIGDELAKKVKE
B7: design_596_3e5f537c-0703-45f0-993f-ff416531349a_666_dldesign_0_cycle1_af2pred (protein)
chain: SEEGKKKVEEAKKRAEKAKKKAKEAIKKSKEEGKAAVYSLLGIAESFKLLAKAMAKTDPEAGKKIKEVAEEAEKKAKELLEEVEK
B8: design_596_3e5f537c-0703-45f0-993f-ff416531349a_1302_dldesign_0_cycle1_af2pred (protein)
chain: KEKLIEEAKKEAKEVVEKAKAILKSKAKEGKLEEGIKEAANLLQEFQQKLTEISFENPEVKEDMEKIFKEARDELKAEIEAAKAA
B9: design_596_3e5f537c-0703-45f0-993f-ff416531349a_1563_dldesign_0_cycle1_af2pred (protein)
chain: AEKHLKEAKKLAEEAKKLAEEAEKDPSTAPEKAKKAEEAARKAREEAKKAAEADPSVAPEAAKAAQEAYEARAVAEAVANRYLK
B10: design_596_3e5f537c-0703-45f0-993f-ff416531349a_566_dldesign_0_cycle1_af2pred (protein)
chain: DKLVEEAKKAAEEAEKLLDKAIKVSPKAAAEAATAYALYENALSAAESGSATEEEVKAQLEKGKEKLKKAKEIMKKEEEKK
B11: design_596_3e5f537c-0703-45f0-993f-ff416531349a_1052_dldesign_0_cycle1_af2pred (protein)
chain: GEEKLKEAKKEAEKKLEELKKKGKEVGPEAVKIVEKAKERIEKKYKEAEKMKNKEAGALSFEEFAKDAIEAAKKQIEKLAKEKA
B12: design_596_3e5f537c-0703-45f0-993f-ff416531349a_1315_dldesign_0_cycle1_af2pred (protein)
chain: SITYKNKALAYLEAAKHALEVAKKNVGDLEKVKKAYEQAKKFVEKALEYASKVTPEFLAEAKAESEKILAEMEKVLKEAE
B13: design_596_3e5f537c-0703-45f0-993f-ff416531349a_1819_dldesign_0_cycle1_af2pred (protein)
chain: HAATVKAVAAEAKELAEEKIKAMKENAKDEEGIKLAVNSMKRFADNDAKLGPEAGAAAKAEYEKVEKAAKEIIKEAKA
B14: design_596_3e5f537c-0703-45f0-993f-ff416531349a_508_dldesign_0_cycle1_af2pred (protein)
chain: KEKIQKEGLKEIEKIAEEGIKEAKKYAEEGKYEEAKKIAKEALEKMREKAKELGEKVGEEAQKQGAKIIQKAREELSEYVQKAKLKK
B15: design_596_3e5f537c-0703-45f0-993f-ff416531349a_338_dldesign_0_cycle1_af2pred (protein)
chain: GSMEEKKKKEVEEAEKEAEKILEKAKKEAEKAAKKSPAQAVEVALEALSELKYLGSKYPEKAEEFEKRGRELVEEYKKKAE
B16: design_597_f3dcd2b3-c7aa-4b15-88bc-bbb8d01a18cd_271_dldesign_0_cycle1_af2pred (protein)
chain: DEAKKKAAEELAEAYEYVAEALALGKKTNEEAKKLAKEAKEEFKKYRDKAKALYKAGNYEEAYKEAKKAYEESKKKLEEIKKIAE
B17: design_597_f3dcd2b3-c7aa-4b15-88bc-bbb8d01a18cd_135_dldesign_0_cycle1_af2pred (protein)
chain: MLTVMQAADIIIDKGAEEAKKAMVETALDVAKKYGIEAGRKAARTLSRIFKNAYGEEEGKEAEKEVLEALEKLEKE
B18: design_596_3e5f537c-0703-45f0-993f-ff416531349a_2330_dldesign_0_cycle1_af2pred (protein)
chain: EEALKKAEERYEKYGKKALELAEKVGLKEEVEEGIKDPSKMPEVIKKLEELGEENPEVRKDAYLAASYLQRAQQAYETKKKIEAA
B19: design_596_3e5f537c-0703-45f0-993f-ff416531349a_2320_dldesign_0_cycle1_af2pred (protein)
chain: KKVEELKKKMLEELEKIIEIAKTLPPEEAERLITFAKAARERGEKKGVRGLAKAALNVAFEASKYEETKEAAEKLEELANEIIKLT
B20: design_596_3e5f537c-0703-45f0-993f-ff416531349a_778_dldesign_0_cycle1_af2pred (protein)
chain: AAAEEEKEQKEKLEEVKELAKKMVEEVKEYAKKTTVEEAKKYLDEKKKELFKYAREKVGYEGVEEAVEAYGEARTAILKLEKN
B21: design_596_3e5f537c-0703-45f0-993f-ff416531349a_2173_dldesign_0_cycle1_af2pred (protein)
chain: SELKDLLSEAERARHKAEAIATRAKELAKYDPKEAKKIADEAKKVAEEAKKAAELAEKDPEKGKEAIKKVKEKVKKLEKKVKALEKKV
B22: design_597_f3dcd2b3-c7aa-4b15-88bc-bbb8d01a18cd_430_dldesign_0_cycle1_af2pred (protein)
chain: AVKEKLERAKKYAEETKKLAKELKKNPKFKKTAEEIEKEAEKVLEEAKKAAEKGDAEAVGEKATELRVLKTAAEQLLKAAK
B23: design_596_3e5f537c-0703-45f0-993f-ff416531349a_533_dldesign_0_cycle1_af2pred (protein)
chain: SAITEQNKKEALAERAKHVGEAAVKQAKAHAGDVAYIEKLQKQALEAGKKANEEGKKAAEAAAKEIAKIAAQAKAAK
B24: design_597_f3dcd2b3-c7aa-4b15-88bc-bbb8d01a18cd_63_dldesign_0_cycle1_af2pred (protein)
chain: GEAKAEELIKKAKEALREFAETGSLEALDKAEEYAEEISKFTPEVRAKAAEELEKVGEEGSPAARAVAKNLADYLK
B25: design_596_3e5f537c-0703-45f0-993f-ff416531349a_2235_dldesign_0_cycle1_af2pred (protein)
chain: GLYEEAKKEAKEAFSYGIAYLSAVSAKDPSLAPEAEKELEEAFEKVEKALKDAKSGKNPEKALKEIKEIRDEWKEKLKEARA
B26: design_597_f3dcd2b3-c7aa-4b15-88bc-bbb8d01a18cd_323_dldesign_0_cycle1_af2pred (protein)
chain: EEVEKKLKELAEKVKKAKELAEKDPEKGIELAKEAIKEAQKLGKEADEETKKKLAEVAEEAVEVRFEALEKLVKS
B27: design_596_3e5f537c-0703-45f0-993f-ff416531349a_1686_dldesign_0_cycle1_af2pred (protein)
chain: MDEEIKKKAIEIAQKALEAAAEYEAKAIRTGDEESKKKAEELRELAKKIREALKEGNIEEAKKYAEKAKKLIEEA
B28: design_596_3e5f537c-0703-45f0-993f-ff416531349a_1299_dldesign_0_cycle1_af2pred (protein)
chain: MSKKLTEALSAFNKAAAAAAKLIDEEAKKDPKKAAEVKKLLAKAVYEIDNPEKAAAYLEAAAKAATDAATKAELNAAAAEAKKLGEL
B29: design_596_3e5f537c-0703-45f0-993f-ff416531349a_1970_dldesign_0_cycle1_af2pred (protein)
chain: DEEEKEKKLEEARKAKDEAEEALDKAMEKASPEEALELLEEYRKVSKEAQKLVKEEGVEGAAEAAKLLKEQKKYFEEKYKEL
B30: design_597_f3dcd2b3-c7aa-4b15-88bc-bbb8d01a18cd_362_dldesign_0_cycle1_af2pred (protein)
chain: AAEKAKKAADAFRAIAKAAKLALEDPEKGAAAIQAAVDAAKKESPEIAPYVAAVAEEKLAAVKAKLAAAAAA
B31: design_596_3e5f537c-0703-45f0-993f-ff416531349a_642_dldesign_0_cycle1_af2pred (protein)
chain: SLEENYELAKRVAEAAKEAGKEAKKAGPELAPIGEKAEKEAKELLKEAELAYKDPSYIPEAGKEAQKALEAKAEADWAIAQYK
B32: design_596_3e5f537c-0703-45f0-993f-ff416531349a_1329_dldesign_0_cycle1_af2pred (protein)
chain: MEASEELRKAIKYARELGEKGTEEHKKLAAEAVFYASSDPEKAIALLKEVAKDPKVKELAEKAIEHIKKLAEL
B33: design_596_3e5f537c-0703-45f0-993f-ff416531349a_988_dldesign_0_cycle1_af2pred (protein)
chain: VEKVAKEAKKAAKEARKEAKKTKDGKAAQELLEAASEAEGYAILAEKDPKYAPKAKEAAKKAKELVEKVKKE
B34: design_596_3e5f537c-0703-45f0-993f-ff416531349a_512_dldesign_0_cycle1_af2pred (protein)
chain: DADTIRAASKALKAAGKDPKTAPLAKEAKEALFKGLEYENKDPKKAAEYYKKAAELLRKLAEKAEAKEELLKVAEELEKKAEELKKK
B35: design_596_3e5f537c-0703-45f0-993f-ff416531349a_1683_dldesign_0_cycle1_af2pred (protein)
chain: EEEKRREAAERLRELAKKALEDVENAPEYLEEAAREAEKVGDYTTAVLLEQLAEDVRKASPEEAVKFVRAGAERALRSAERLL
B36: design_596_3e5f537c-0703-45f0-993f-ff416531349a_2087_dldesign_0_cycle1_af2pred (protein)
chain: MAEKLVEKAKAEMKKLVEEAKKGNPEEARKIRKEIIEKGKKALEEADTEEKKKAAEEIKKIAYKAVEEVLEAYGELLVK
B37: design_596_3e5f537c-0703-45f0-993f-ff416531349a_2102_dldesign_0_cycle1_af2pred (protein)
chain: AEAVAEEMLARIEEARDALTAADPTLADIADSIADAAKERMRAAAAEGRAEEVAEVGERAVRTLEHLAKLAK
B38: design_596_3e5f537c-0703-45f0-993f-ff416531349a_466_dldesign_0_cycle1_af2pred (protein)
chain: EEERTKLIKEASDLRREAIALLREAGKAADPATAGAAVFAIPDLEAFTAAAAAAAKAYPELAATWEAAAAKATASHAAVEKAEKL

These binders were tested against VTCN1, Q7Z7D3.
VTCN1, Q7Z7D3, sequence (Q7Z7D3 whole entry): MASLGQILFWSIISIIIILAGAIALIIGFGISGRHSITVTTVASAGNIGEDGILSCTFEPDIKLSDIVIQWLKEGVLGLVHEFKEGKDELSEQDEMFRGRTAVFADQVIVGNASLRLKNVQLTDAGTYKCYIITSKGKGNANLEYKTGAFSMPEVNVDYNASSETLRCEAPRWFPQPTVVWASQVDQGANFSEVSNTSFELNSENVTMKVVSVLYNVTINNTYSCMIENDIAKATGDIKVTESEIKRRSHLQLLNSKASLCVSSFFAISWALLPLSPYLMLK

Binder	binding in a display sort
B1	not found
B2	not found
B3	not found
B4	not found
B5	not found
B6	not found
B7	not found
B8	not found
B9	not found
B10	not found
B11	not found
B12	not found
B13	not found
B14	not found
B15	not found
B16	not found
B17	not found
B18	not found
B19	not found

Binder	binding in a display sort
B20	not found
B21	not found
B22	not found
B23	not found
B24	binds (active)
B25	not found
B26	not found
B27	not found
B28	not found
B29	not found
B30	not found
B31	not found
B32	not found
B33	not found
B34	not found
B35	not found
B36	not found
B37	not found
B38	not found
